MCF10A rereplic = A quantitative high throughput screen for small molecules that induce DNA re-replication in MCF 10a normal breast cells; MCF 10A DNA re-replication, Hoechst nuclear intensity, 48 h; Potency, µM (titrated, usually from 46.1 µM), inactives show top-dose activity, positive = re-replication, hits mostly activators; actives 2.9% (n = 350,000); AID 624296, 2012; note: % of control where 0% means no effect; nearly all actives have a fitted effect of over 50% in size
SW480 rerep = A quantitative high throughput screen for small molecules that induce DNA re-replication in SW480 colon adenocarcinoma cells | SW480 DNA re-replication, Hoechst DNA content imaging, 48 h | Potency, µM (highest dose often 46.1 µM), for inactives: at the highest dose re-replication activation, most hits filed as activators | actives 1.8% (n = 340,000); note: % of control where 0% means no effect; nearly all actives have a fitted effect of over 55% in size
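Per well, 250 cells were exposed to pinned compound for 48 hr. Nuclear DNA was visualised with Hoechst (40 min, 37 C) and total object intensity recorded by fluorescence scanning.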
KB-3-1 tox = qHTS assay for MDR1-selective chemotherapeutics: Primary screen using the parental adenocarcinoma cell KB-3-1 | KB-3-1 viability, CellTiter-Glo ATP luminescence, 72 h | Potency, µM (titrated, usually from 46.1 µM), actives largely listed as cytotoxic | actives 1.4% (n = 400,000); note: % is set by controls: 0 for no effect and ±100 for the full control effect; nearly all actives have a fitted effect of over 60% in size
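Multi-concentration cytotoxicity screen in KB-3-1 cells grown in DMEM lacking phenol red with 10% FBS. After 72 h at 37 °C with compound, ATP-dependent luminescence was recorded.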
ELG1 repair inh = qHTS screen for small molecules that inhibit ELG1-dependent DNA repair in human embryonic kidney (HEK293T) cells expressing luciferase-tagged ELG1; actives 2.3% (n = 330,000); Potency, µM (series often up to 46.1 µM), for inactives: at the top dose activity change, negative = inhibition, hits mostly inhibitors; AID 504467, 2011; HEK293T ELG1-luciferase reporter, luminescence, 16 h; DNA damage induced by 5-fluorouridine; note: % is set by controls: 0 for no effect and ±100 for the full control effect; nearly all actives have a fitted effect of over 55% in size
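Step one: seed 2,000 cells per well. Step two: pin-transfer compound or DMSO alongside 5-fluorouridine. Step three: incubate 16 hr, 37 °C, 5% CO2. Step four: add ONE-Glo, wait 30 min, read luminescence.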
KB-V1 cytotox = qHTS assay for MDR1-selective chemotherapeutics: Primary screen using the drug-selected MDR subline cells KB-V1 | KB-V1 MDR cells viability, CellTiter-Glo, 72 h | Potency, µM (highest dose often 46.1 µM), hits mostly cytotoxic | actives 3.4% (n = 400,000); note: % is set by controls: 0 for no effect and ±100 for the full control effect; nearly all actives have a fitted effect of over 60% in size
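In this primary screen, KB-V1 cells overexpressing P-gp are incubated with library compounds (lowest to highest concentration) for 72 h at 37 degrees C before a luminescent ATP viability read.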
* = called active by the depositor; i = inactive; ? = inconclusive; . = no result given; ! = not active in a repeat; [ ] = remark or other dose. In the library only some 8.1% were active in any assay of this set; here they are far more common. Calls come from the whole dose curve; as a rule, active = well fitted curve in the direction sought with a large enough effect; inconclusive = small, poorly fitted or top-dose-only effect, or another doubt; inactive = no such curve, though single readings can be large; an effect the other way counts as inactive or inconclusive. Potency is the fitted concentration of half-maximal effect.

SMILES	MCF10A rereplic	SW480 rerep	KB-3-1 tox	ELG1 repair inh	KB-V1 cytotox
COc1ccc2c(c1)OC[C@H]1[C@H]2N2C(=O)CN(CCc3c[nH]c4ccccc34)C(=O)[C@@]2(C)[C@H]1c1ccccc1	18%	-14%	i	5.8µM*	i
CCCSCCCNC(=O)C1CCN(C(=O)c2cc3sccc3n2C)CC1	.	.	i	.	i
C/C(=N\NC(=O)c1cc(Br)ccc1O)c1ccccn1	?	?	i	?	i
Cc1cc(/C=N/n2cnnc2)c(C)n1-c1ccccc1	8%	-3%	3.3µM*	28%	5.8µM*
CCN(CC(=O)Nc1ccc(Br)cc1)C(=O)Cc1cccc(F)c1	65%	-2%	i	-14%	i
COCCNC(=O)C1(C)CCCN(C(=O)c2ccc(C(=O)OC)cc2)C1 (stereo not drawn)	.	.	i	.	i
C#CC(=O)N(c1cccc(OC)c1)C(C(=O)NC1CCCC1)c1cccs1 (stereo not drawn)	-2%	-9%	i	21µM*	i
Cn1nc(C(=O)OCC(=O)Nc2cc(Cl)ccc2C#N)c2ccccc2c1=O	1%	-2%	i	8%	?
CC(C)CN(C(=O)COC(=O)c1ccc([N+](=O)[O-])s1)c1c(N)n(Cc2ccccc2)c(=O)[nH]c1=O	1%	?	21µM*	6%	i
CCC(=O)N1CCc2cc(Br)cc(S(=O)(=O)N3CCC(C(=O)NC(C)(C)C)CC3)c21	19%	1%	i	7.3µM*	i
O=C(NN1C(=O)/C(=C/c2cccnc2)SC1=S)C(c1ccccc1)c1ccccc1	13µM*	8%	?	-9%	i
Cc1ccc(-c2cc(C(=O)NCCCn3ccnc3)c3cc(Br)ccc3n2)o1	8%	?	i	1%	21µM*
Nc1ccc(S(=O)(=O)Nc2ccccc2)cc1	1%	13%	.	.	.
COc1ccc(B(O)O)cc1	.	.	i	.	i
COc1cccc(CNCCSc2nnnn2C)c1OCc1ccc(F)cc1	.	.	i	.	i
COc1ccc(NC(C)=O)cc1NC(C)c1nc2sc(C)c(C)c2c(=O)[nH]1 (stereo not drawn)	-6%	2%	i	21µM*	i
COc1cccc(N(CC(=O)N2CCOCC2)S(C)(=O)=O)c1	16%	1%	i	5%	i
COc1ccc(-n2c(-c3ccc(Br)cc3)c[n+]3c2SC(C)C3)cc1 (stereo not drawn)	-1%	4%	5.8µM*	5.8µM*	i
CCOC(=O)c1nnc(-c2ccc(C)cc2)nc1Oc1ccc(Cl)cc1Cl	?	-7%	i	26%	i
O=C(Nc1ccc(Br)cc1)c1cccc(N2C(=O)C3C4CCC(C4)C3C2=O)c1 (stereo not drawn)	?	-1%	i	16µM*	?
OCC1OC(n2ccc3c(SCc4ccccc4)ncnc32)C(O)C1O (stereo not drawn)	0%	-2%	?	.	?
O=[N+]([O-])CC(c1ccccc1)c1c[nH]c2ccccc12 (stereo not drawn)	15µM*	169%	16µM*	.	?
CC1=CC(C)(C)N(C(=O)CN2C(=O)c3ccccc3C2=O)c2ccccc21	30%	-2%	i	1%	?
CCOC(=O)Cn1c(S(=O)(=O)Cc2ccc(F)cc2)nc(-c2ccccc2)c1-c1ccccc1	-3%	-1%	i	-2%	i
O=C(Nc1ccccn1)c1ccc(S(=O)(=O)c2ccc(Cl)cc2)cc1	0%	9%	?	?	7.3µM*
SMILES	MCF10A rereplic	SW480 rerep	KB-3-1 tox	ELG1 repair inh	KB-V1 cytotox
CCn1c(=O)cc(OCC(=O)Nc2ccccc2Cl)c2ccccc21	.	.	i	.	i
CCCn1c(N)c(C(=O)CSc2nnc(Cc3cccs3)n2C2CC2)c(=O)n(C)c1=O	-7%	-20%	i	11µM*	i
Nc1nc(NCCO)nc(NC2CCCCC2)c1[N+](=O)[O-]	26µM*	?	i	-11%	i
COc1cc(C(=O)OCC(=O)NCc2ccc(F)cc2)cc(NC(=O)c2cccs2)c1OC	-2%	-3%	i	21µM*	i
CNC(=O)/C(C#N)=C/c1c(N2CCN(C)CC2)nc2c(C)cccn2c1=O	-4%	?	i	-1%	i
Cn1nccc1C(=O)NC1CC(C)(C)Cc2c1cnn2-c1ccc(F)cc1 (stereo not drawn)	-3%	4%	i	-7%	i
COc1cccc(-c2nnc3sc(C4CCCCC4)nn23)c1	?	6%	?	4.6µM*	3.7µM*
Cc1sc2ncnc(N3CCC(C(=O)NNC(=O)COc4ccccc4Cl)CC3)c2c1C	4.1µM*	4%	i	?	?
O=C(OCC1CCCO1)c1ccc2c(c1)N(Cc1c(F)cccc1Cl)C(=O)c1ccccc1S2(=O)=O (stereo not drawn)	.	.	i	.	i
CS(=O)(=O)N(CC(=O)N1CCCCCC1)c1cccc(Br)c1	1%	2%	i	-1%	21µM*
COc1ccccc1NC(=O)c1ccc(S(=O)(=O)N(C)c2ccccc2OC)cc1	8%	2%	i	?	i
CCCCNc1c2c(nc3c(-c4ccccc4)c(C)nn13)CCC2	21%	-15%	i	?	23µM*
CSc1ccc(/C=C2/C(=N)N3N=C(CC(=O)N4CCCC4)SC3=NC2=O)cc1	2%	-1%	i	12%	i
COC(=O)c1ccccc1NC(=O)c1ccccc1N(C)S(C)(=O)=O	4%	2%	i	10%	i
COc1ccc(CCN(C(=O)C(F)(F)F)C(C(=O)NC2CCCC2)c2cccs2)cc1OC (stereo not drawn)	-7%	19%	i	-11%	9.2µM*
CC(=O)c1cccc(NC(=O)CN2C(=O)c3ccccc3Sc3ncccc32)c1	.	.	i	.	i
Cc1ccccc1-c1cc(-c2ccccc2O)n[nH]1	?	?	?	?	18µM*
CCCCC(=O)Nc1cccc(-c2nnc(-c3ccccc3)o2)c1	-11%	-7%	i	?	18µM*
CC(=O)Nc1ccc(N(C(=O)Cc2c[nH]c3ccccc23)C(C(=O)NC2CCCCC2)c2ccco2)cc1 (stereo not drawn)	3%	1%	i	-2%	i
c1ccc(Cn2c(-c3ccco3)nc3nc4ccccc4nc32)cc1	1%	6%	i	?	i
O=C(Cn1ncc(Cl)c(Cl)c1=O)c1ccc2c(c1)OCCO2	2.9µM*	?	?	?	21µM*
O=C(Nc1c(-c2ccc(Cl)cc2)[nH][nH]c1=O)c1ccccc1Cl	.	.	i	.	i
CN(CC(=O)Nc1cccc(S(=O)(=O)N2CCOCC2)c1)CC(=O)Nc1ccc(Cl)c(C(F)(F)F)c1	22%	3%	?	13µM*	?
Cn1c(C=O)c(C#CC(C)(C)O)c2ccccc21	-8%	-2%	i	5%	i
